Measured values as given in the supplement of paper PMC6607015.
Where a name gives a salt, the structure may show the parent alone.

Columns and labels:
Conditions in all cases: compound concentration in added solution (µM; 5 µl added to 20 µl cells): 10; 18 h
A431 [1] = assay: LBPA endosome anti-LBPA integrated intensity (sum per cell), Z-score; higher = more LBPA staining
Method in brief: (§1)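 HeLa MZ or A431 cells (3,500/well in 20 µl) were seeded onto 5 µl of 10 µM compound solution in duplicate 384-well imaging plates, incubated 18 h, then fixed in 4% PFA. Cells were stained with 6C4 anti-LBPA antibody, filipin, propidium iodide and CellTracker green, and four 20× images were taken per well. MetaXpress segmentation gave per-cell integrated LBPA or filipin intensity, either whole-cell or within LBPA endosomes. Values are Z-scores normalised in AcuityXpress.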

HeLa MZ [2] = assay: as above
Method in brief: as §1

A431 [3] = assay: whole-cell filipin (free cholesterol) integrated intensity, Z-score; higher = more cholesterol staining
Method in brief: as §1

HeLa MZ [4] = assay: as above
Method in brief: as §1

A431 [5] = assay: filipin (cholesterol) integrated intensity within LBPA endosomes, Z-score; higher = more cholesterol in LBPA endosomes
Method in brief: as §1

HeLa MZ [6] = assay: as above
Method in brief: as §1

Row | Structure (SMILES) | LBPA endosome anti-LBPA integrated intensity (z-score) (A431 [1]) | LBPA endosome anti-LBPA integrated intensity (z-score) (HeLa MZ [2]) | whole-cell filipin (z-score) (A431 [3]) | whole-cell filipin (z-score) (HeLa MZ [4]) | filipin (z-score) (A431 [5]) | filipin (z-score) (HeLa MZ [6])
1 | C[C@@H]1[C@H](O)[C@@H](C)/C=C/C=C/C=C/C=C/C=C/C=C/C=C/[C@H](O[C@@H]2O[C@H](C)[C@@H](O)[C@H](N)[C@@H]2O)C[C@@H]2O[C@](O)(C[C@@H](O)C[C@@H](O)[C@H](O)CC[C@@H](O)C[C@@H](O)CC(=O)O[C@H]1C)C[C@H](O)[C@H]2C(=O)O [Amphotericin B] | 0.731 | -0.696 | -0.156 | 0.222 | 0.0841 | -0.26
2 | Nc1nnc(-c2cccc(Cl)c2Cl)c(N)n1 [Lamotrigine] | -0.222 | 1.64 | 0.954 | 3.15 | -0.396 | -0.375
3 | Cc1ccccc1C(OCCN(C)C)c1ccccc1 (centres undefined) [Orphenadrine hydrochloride] | -0.188 | 0.0858 | -0.344 | 1.02 | 0.191 | 0.681
4 | CCCC(CCC)C(=O)O [Valproic acid] | -0.476 | 1.11 | 0.263 | 2.69 | -0.401 | -0.484
5 | CC(CN1c2ccccc2Sc2ccccc21)N(C)C (centres undefined) [Promethazine hydrochloride] | 2.24 | 1.7 | 2.37 | 0.806 | 2.23 | 1.73
6 | Cc1onc(-c2c(Cl)cccc2Cl)c1C(=O)N[C@@H]1C(=O)N2[C@@H]1SC(C)(C)[C@@H]2C(=O)O [Dicloxacillin sodium salt hydrate] | -0.319 | -0.38 | -0.616 | -0.567 | -0.395 | -0.582
7 | C#CCN(C)CCCOc1ccc(Cl)cc1Cl [Clorgyline hydrochloride] | -0.292 | 0.155 | -1.09 | -0.252 | -0.435 | -0.359
8 | CCC1(C)CC(=O)NC1=O (centres undefined) [Ethosuximide] | -0.426 | -0.83 | -0.448 | -0.207 | -0.393 | -0.464
9 | Cc1cccc(CN2CCN(C(c3ccccc3)c3ccc(Cl)cc3)CC2)c1 (centres undefined) [Meclozine dihydrochloride] | -0.277 | -0.335 | -0.336 | -0.815 | -0.233 | -0.413
10 | CNCCCC12CCC(c3ccccc31)c1ccccc12 [Maprotiline hydrochloride] | 1.93 | 0.295 | 1.09 | 1.4 | 2.92 | 3.38
11 | CN(C(=O)C(Cl)Cl)c1ccc(OC(=O)c2ccco2)cc1 [Diloxanide furoate] | -0.565 | -0.529 | -0.629 | -0.7 | -0.498 | -0.517
12 | C[C@@H]1C[C@H]2[C@@H]3C[C@H](F)C4=CC(=O)C=C[C@]4(C)[C@@]3(Cl)[C@@H](O)C[C@]2(C)[C@H]1C(=O)COC(=O)C(C)(C)C [Clocortolone pivalate] | -0.276 | -1.1 | -0.183 | -0.473 | -0.253 | -0.536
13 | CCOC(=O)c1ccc(OC(=O)CCCCCNC(=N)N)cc1 [Gabexate mesilate] | -0.44 | 0.019 | 0.196 | 0.0139 | -0.481 | -0.456
14 | CC(C)C(=O)c1c(C(C)C)nn2ccccc12 [Ibudilast] | -0.434 | -0.686 | 0.153 | -0.112 | -0.402 | -0.704
15 | COC(=O)C1=C(C)NC(C)=C(C(=O)OC)C1c1ccccc1[N+](=O)[O-] [Nifedipine] | -0.346 | -0.877 | -0.739 | -0.61 | -0.513 | -0.614
16 | CC(N)C12CC3CC(CC(C3)C1)C2 (centres undefined) [Rimantadine Hydrochloride] | -0.677 | -0.134 | -0.496 | 0.106 | -0.59 | -0.56
17 | CCCc1nn(C)c2c(=O)[nH]c(-c3cc(S(=O)(=O)N4CCN(C)CC4)ccc3OCC)nc12 [Sildenafil] | -0.41 | -0.61 | -0.134 | -0.0955 | -0.415 | -0.257
18 | CC(=O)[C@@]1(O)CC[C@H]2[C@@H]3C[C@H](C)C4=CC(=O)C=C[C@]4(C)[C@@]3(F)[C@@H](O)C[C@@]21C [Fluorometholone] | -0.292 | -0.618 | -0.262 | -0.2 | -0.289 | -0.522
19 | Cn1ccnc1S [Methimazole] | -0.549 | -0.811 | -0.397 | -0.237 | -0.496 | -0.58
20 | c1ccc2[nH]c(-c3cscn3)nc2c1 [Tiabendazole] | -0.626 | -1.01 | -0.678 | -0.558 | -0.54 | -0.645
21 | CCCCOc1cc(C(=O)OCCN(CC)CC)ccc1N [Benoxinate hydrochloride] | 1.79 | 1.63 | 0.624 | -0.0981 | 0.826 | 0.624
22 | C#C[C@]1(O)CC[C@H]2[C@@H]3CCC4=CC(=O)CC[C@@H]4[C@H]3CC[C@@]21C [Norethindrone] | -0.462 | -0.0403 | -0.665 | -0.306 | -0.425 | -0.487
23 | CN[C@@H]1[C@@H](O)[C@@H](O[C@@H]2[C@@H](O)[C@H](O[C@H]3OC(CN)=CC[C@H]3N)[C@@H](N)C[C@H]2N)OC[C@]1(C)O [Sisomicin sulfate] | -0.541 | -0.481 | -0.622 | -0.546 | -0.517 | -0.45
24 | CC1CC(OC(=O)C(O)c2ccccc2)CC(C)(C)N1C (centres undefined) [Eucatropine hydrochloride] | -0.612 | -0.981 | -0.351 | -0.392 | -0.513 | -0.342
